# Results: PubChem BioAssay AID687042 (Broad Institute, 2013)
# Unmarked numbers belong to inactive results. Calls of active or inactive are those of the source.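 Rule for the calls: active = absorbance drop of 50% or more relative to neutral controls, with potency under twice the top valid dose; inactive = the rest, including effects in the opposite direction.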
# Target: Protein disulfide-isomerase A6 (Homo sapiens) (UniProt Q15084)
# Assay: ERp5 reductase inhibition, dose response, selectivity assay for PDI inhibitor project, biochemical, insulin aggregation, absorbance, dry powder, set 2 (AID 687042)
# Conditions: ERp5 insulin reduction aggregation, absorbance 650 nm; series mostly up to 35 µM; activity, negative = inhibition: at the top concentration
# Chain of Protein disulfide-isomerase A6 (Homo sapiens) (Q15084 whole entry, looked up): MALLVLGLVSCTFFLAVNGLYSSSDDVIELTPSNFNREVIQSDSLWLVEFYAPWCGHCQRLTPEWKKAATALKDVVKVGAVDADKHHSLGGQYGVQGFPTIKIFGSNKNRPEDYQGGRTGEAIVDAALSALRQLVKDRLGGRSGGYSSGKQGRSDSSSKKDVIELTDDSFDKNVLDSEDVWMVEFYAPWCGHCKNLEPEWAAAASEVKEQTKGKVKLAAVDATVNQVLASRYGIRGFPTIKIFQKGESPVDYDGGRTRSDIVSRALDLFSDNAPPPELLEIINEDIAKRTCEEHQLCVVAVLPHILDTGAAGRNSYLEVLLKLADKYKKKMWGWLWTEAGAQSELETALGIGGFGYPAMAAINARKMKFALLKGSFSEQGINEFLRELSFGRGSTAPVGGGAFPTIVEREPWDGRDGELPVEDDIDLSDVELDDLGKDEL
SMILES,"activity, negative = inhibition",outcome
CCOC(=O)C1(CCOc2ccccc2)CCN(C(=O)OC(C)(C)C)CC1,-7%,–
CCOC(=O)C1(CCOc2ccccc2)CCN(Cc2ccc3[nH]c(=O)oc3c2)CC1,2.69%,–
CCOC(=O)C1(CCOc2ccccc2)CCN(Cc2cccc(Cl)c2)CC1,6.28%,–
O=C(Nc1ccccc1)C1(CCOc2ccccc2)CCN(Cc2ccc(O)c(Cl)c2)CC1,-7.01%,–
C=CCOc1ccc(CN2CCC(CCOc3ccccc3)(C(=O)N(C)CC)CC2)cc1Cl,9.33%,–
CCOC(=O)C1CCN(C(=O)OC(C)(C)C)CC1,0.268%,–
C=CCOc1ccc(CN2CCC(CCOc3ccccc3)(C(=O)NCC)CC2)cc1Cl,-0.683%,–
C=CCOc1ccc(CN2CCC(CCOc3ccccc3)(C(=O)O)CC2)cc1Cl,5.75%,–
CCOC(=O)C1(CCOc2ccccc2)CCN(Cc2ccc(O)cc2)CC1,-6.52%,–
CCOC(=O)C1(Cc2ccccc2)CCN(Cc2ccc(O)c(Cl)c2)CC1,-8.26%,–
O=C(NC1CCCC1)C1(CCOc2ccccc2)CCN(Cc2ccc(O)c(Cl)c2)CC1,2.7%,–
C/C1=C\[C@@H](O)C(C)(C)CCCC2(C)OC2C[C@@H]1OC(=O)c1ccc(O)cc1 (some centres undefined),3.86%,–
C/C1=C\C[C@H](OC(=O)c2ccc(O)cc2)/C(C)=C/[C@@H](O)C(C)(C)CCC1,14.5%,–
O=C(N1CCCC1)C1(CCOc2ccccc2)CCN(Cc2ccc(O)c(Cl)c2)CC1,0.652%,–
C=CCOc1ccc(CN2CCC(CCOc3ccccc3)(C(=O)N3CCCC3)CC2)cc1Cl,12.4%,–
C=CCOc1ccc(CN2CCC(CCOc3ccccc3)(C(=O)OCC)CC2)cc1Cl,2.71%,–
CCOC(=O)c1c(CN2CCN(CCO)CC2)n(-c2ccccc2)c2cc(Br)c(O)cc12,30.7%,–
CC(C)OC(=O)C1(CCOc2ccccc2)CCN(Cc2ccc(O)c(Cl)c2)CC1,2.23%,–
CCOC(=O)C1(CCOC)CCCN(Cc2ccc(Cl)cc2)C1 (centres undefined),-6.3%,–
CCNC(=O)C1(CCOc2ccccc2)CCN(Cc2ccc(O)c(Cl)c2)CC1,-0.667%,–
CCOC(=O)C1(CCOc2ccccc2)CCN(Cc2ccc(OC)c(Cl)c2)CC1,-4.15%,–
C=CCOc1ccc(CN2CCC(CCOc3ccccc3)(C(=O)NC3CCCC3)CC2)cc1Cl,6.26%,–
CCOC(=O)C1(CCOc2ccccc2)CCN(Cc2ccc(O)c(Cl)c2)CC1,–,inactive
CCOC(=O)C1(CCOc2ccccc2)CCN(C(=O)c2ccc(O)c(Cl)c2)CC1,7.26%,–
CCOC(=O)C1(CCOc2ccccc2)CCN(Cc2ccc(OC)cc2)CC1,-4.92%,–
CCOC(=O)C1(Cc2cccc(OC)c2)CCN(Cc2ccc(O)c(Cl)c2)CC1,5.81%,–
CC(C)(C)OC(=O)C1(CCOc2ccccc2)CCN(Cc2ccc(O)c(Cl)c2)CC1,7.04%,–
CCN(C)C(=O)C1(CCOc2ccccc2)CCN(Cc2ccc(O)c(Cl)c2)CC1,4.18%,–
CCOC(=O)C1(CCOC)CCN(Cc2ccc(O)c(Cl)c2)CC1,-4.25%,–
